# aSyn 5UTR act: Activators working through SNCA 5'UTR binding (MLPCN); alpha-synuclein 5'UTR reporter, activators screen; 7.1% of 300,000 active; AID 1814; activity score, % (tested at 7.5 µM), hits read low; in the data active = activity score below about -60%
# Active calls of the source: *. A selection follows.
SMILES,aSyn 5UTR act
O=C(NNC(=O)c1cccs1)c1ccc(Br)cc1,-78*
C(=N\Nc1ccc2ccccc2n1)/c1ccc2c(c1)OCCO2,108
Cc1ccccc1Nc1nc(N)nc(COC(=O)c2ccccc2)n1,-198*
N#Cc1c(NC(=O)c2cnn3cccnc23)sc2c1CCCC2,-99*
COc1ccc(C(=S)NC2CCCCC2)cc1,-80*
CC(=O)Oc1ccc(-c2nc(-c3cccnc3)no2)cc1,-93*
COc1ccc(-c2csc(NC(=O)CSc3nc(C)cs3)n2)cc1,-153*
COc1ccc(N2C(=O)CC(Sc3nc(C)cc(C)c3C#N)C2=O)cc1 (stereo not given),-87*
Cc1nc2cc(NC(=O)C3COc4ccccc4O3)ccc2s1 (stereo not given),-141*
CC1CCN(C(=O)Cn2nnc(-c3cccs3)n2)CC1,-131*
CCOC(=O)C1CCN(C(=O)CNC(=O)c2nn(-c3ccc(OC)c(Cl)c3)c(=O)c3ccccc23)CC1,-70*
O=C(Cn1nnc(-c2ccccc2F)n1)N1CCCCC1,-120*
O=C(Nc1cc2cc([N+](=O)[O-])ccc2oc1=O)c1cccs1,-76*
CCCCN1C(=O)/C(=C2\SC(N3CCCCC3)=NC2=O)c2ccccc21,-149*
CS(=O)(=O)c1nc(S(=O)(=O)c2ccc(Cl)cc2)c(N2CCOCC2)s1,-75*
O=C(NCc1ccco1)c1cc2c(s1)CCCCC2,-218*
COc1nc(C)ccc1-c1noc(-c2cccnc2)n1,-106*
O=C(N/N=C/C(Cl)=C\c1ccccc1)c1ccco1,-224*
CCC(=O)Nc1nc(C)c(-c2csc(Nc3ccccn3)n2)s1,-122*
COc1ccc(C(=O)COc2ccccc2C#N)cc1,-127*
CCS(=O)(=O)N1Cc2ccccc2CC1C(=O)Nc1nc2ccccc2[nH]1 (stereo not given),-101*
CN(C)CCNc1oc(/C=C/c2ccccc2)nc1C#N,-98*
COC(=O)c1ccc(/C(O)=C(\C#N)c2nc3ccccc3s2)cc1,-150*
Cn1cccc1C(=O)C(=O)Nc1cccc(Cl)c1Cl,-148*
Cn1c(=O)oc2cc(NC(=O)CCl)ccc21,-107*
SMILES,aSyn 5UTR act
O=C(CCc1nnc(C2CCCCC2)o1)N1CCN(c2ccccc2F)CC1,-112*
N/C(CS(=O)(=O)c1ccccn1)=N\OC(=O)c1ccccc1Cl,-114*
CC(=O)c1ccc(S(=O)(=O)N2CCCC2)cc1,-84*
COc1ccc(-n2cc(-c3ccc(Cl)cc3)[nH]c2=S)cc1,-91*
COC(=O)c1sc2nc(-c3ccco3)ccc2c1N,-236*
CC1=CCC(/C=N\Nc2nnc3c(n2)[nH]c2ccccc23)CC1 (stereo not given),-65*
Cc1cccc(C)c1OCC(=O)Nc1cccc(-c2nnc(-c3ccccc3)o2)c1,-91*
Cc1nnc(NC(=O)c2cc3ccccc3o2)s1,-82*
N/C(=N\OC(=O)c1ccc2c(c1)OCO2)c1ccc([N+](=O)[O-])cc1,-128*
O=C(O)c1ccccc1N/N=C/c1cc(Br)cc(Br)c1O,-111*
Cc1ccc(-c2ocnc2C(=O)Nc2nc(C)cs2)cc1,-91*
Nc1nn(-c2ccccc2)c(N)c1N=Nc1ccccc1F,-98*
CCCn1nnc(NC(=S)NC(=O)c2cccs2)n1,-102*
Oc1ccccc1C(Nc1nccs1)c1ccc2cccnc2c1O (stereo not given),77
Cn1c(=N)n(CC(=O)c2ccccc2)c2ccccc21,90
CCCCOC(=O)c1ccc(-c2ccc(/C=N/NC(=S)NCC)o2)cc1,-89*
Cc1cccc(NC(=O)c2ccc(OC3CSC3)cc2)c1,-177*
CC1CCc2nc(/C(C#N)=C/c3ccncc3)sc2C1 (stereo not given),-114*
Clc1ccc(-c2nc(Cc3ccccc3)no2)cc1,-141*
COC(=O)Cc1ccc(NC(=O)c2ccc(Br)o2)cc1,-153*
O=C(c1ccccc1)c1cccc(NC(=O)c2ccc(Br)o2)c1,-90*
NNC(=O)c1oc2nc(-c3ccco3)cc(-c3ccco3)c2c1N,-62*
COCCCC1CCN(C(=O)C2CCC(=O)N(CCc3ccccc3)C2)CC1 (stereo not given),-74*
Cc1c(O)ccc(C(=O)COc2ccc(F)cc2)c1O,-154*
CC(/C=N/NC(=O)c1ccccc1F)=C\c1ccccc1,-138*
CCCOc1ccc(C(=O)C(CN2CCOCC2)c2ccccc2)cc1 (stereo not given),-120*
COc1ccc(OC)c(NC(=O)c2nc(S(=O)(=O)Cc3ccccc3)ncc2Cl)c1,99
N#C/C(=C\c1ccc(OCc2ccc(F)cc2)cc1)C(=O)Nc1cccc(C(=O)O)c1,-108*
O=C(Nc1cccc(OC(=O)c2ccc(Br)o2)c1)c1ccccc1,-66*

# Screening data as filed in PubChem.
